The results in this text go back to PubChem BioAssay.

The source made the active and inactive calls.

Experiment [1] is described as follows: small molecules captured by biotinylated probe aFSTL3 – biochemical, small-molecule microarray, fluorescence 635/667, stem cell growth factor project, primary screen (AID 1064).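 Further: measures binding of the biotinylated anti-FSTL3 antibody to printed compounds.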 As to conditions: higher = more signal.
The nature of experiment [2]: binders from COS7 lysate, DM2A8 probe, primary screen, torsin A project, cell lysate, small-molecule microarray, fluorescence 635/667 (AID 1065). As to conditions: higher = more signal, COS7 lysate expressing mutant human TOR1A.
The nature of experiment [3]: small molecules captured by biotinylated probe aFGF2 – biochemical, small-molecule microarray, fluorescence 635/667, stem cell growth factor project, primary screen (AID 1067).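 Further: measures binding of biotinylated aFGF2 protein to printed compounds on slides; z-score merges feature fluorescence and signal-to-noise across triplicate slides.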 The note with it: higher = more signal.
Experiment [4] can be described thus: small molecules captured by biotinylated probe aFGF10 – biochemical, small-molecule microarray, fluorescence 635/667, stem cell growth factor project, primary screen (AID 1071).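 Further: score merges 667 nm spot intensity and signal to noise from triplicate slides.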 As to conditions: higher = more signal.
Experiment [5] addresses Neurogenic locus notch homolog protein 2 (Homo sapiens) (UniProt Q04721). The experiment in a line: small molecules binding Notch2 protein – biochemical, small-molecule microarray, 635 nm fluorescence, stem cell growth factors, primary screen (AID 1073). As to conditions: higher = more signal.
The target in experiment [6] is Pro-neuregulin-1, membrane-bound isoform (Homo sapiens) (UniProt Q02297). The experiment in a line: small molecules binding neuregulin-1 protein – biochemical, small-molecule microarray, fluorescence 635/667, psychiatric disease protein project, primary screen (AID 1075).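 Further: score combines 667 nm spot fluorescence with signal to noise.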 As to conditions: NRG1 binding, 635 nm fluorescence, higher = more signal.
The test system of experiment [7] is Neuregulin-1 EGF-like domain. The experiment in a line: small molecules binding NRG1 EGF domain – biochemical, small-molecule microarray, 635 nm fluorescence, primary screen (AID 1081).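 Further: binding of the protein to compounds printed on small-molecule microarray slides.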 As to conditions: higher = more signal.
Experiment [8] is described as follows: FRG1 expression reporter modulators in myotubes – cell-based, C2C12 myotubes, firefly/Renilla luciferase, luminescence, FRG1 inhibition for FSHD, primary screen (AID 1084). As to conditions: FRG1 promoter luciferase, higher = more signal, called active from +8 up or from −8 down.
The nature of experiment [9]: small molecules captured by biotinylated probe aFST – biochemical, small-molecule microarray, fluorescence 635/667, stem cell growth factor project, primary screen (AID 1086).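 Further: score merges 667 nm fluorescence with signal-to-noise of each printed compound spot.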 The note with it: higher = more signal.
Experiment [10] can be described thus: binders of probe aHhip on microarray, primary screen, stem cell growth factor project, biochemical, small-molecule microarray, fluorescence 635/667 (AID 1087).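 Further: score merges spot fluorescence at 667nm with spot signal to noise ratio.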 The note with it: higher = more signal.
The subject of experiment [11] is PRMT1 (protein arginine N-methyltransferase 1). The experiment in a line: small molecules binding arginine methyltransferase PRMT1 – biochemical, small-molecule microarray, 635 nm fluorescence, primary screen (AID 1088).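 Further: binding of Prmt1 protein to compounds spotted on small-molecule microarray slides.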 As to conditions: higher = more signal.
Experiment [12] can be described thus: growth effects on S. cerevisiae YJM789 – YJM789 clinical isolate, OD600, 24 h, basal, primary screen (AID 1089).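 Further: growth of clinical yeast isolate S. cerevisiae YJM 789 seeded 1000 cells per well; test concentration not given here.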 As to conditions: higher = more signal, called active from +8 up or from −8 down.
Experiment [13] is described as follows: S. pombe growth modifiers, basal conditions – strain 972, OD600, 24 h, no modulator, primary screen (AID 1090).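 Further: basal condition with compound alone and no growth modifier present; test concentration not given here.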 The note with it: S. pombe 972 growth, higher = more signal, called active from +8 up or from −8 down.
Experiment [14] is described as follows: budding yeast growth modifiers under rapamycin – strain BY4716, OD600, 96 h, primary screen (AID 1091). Further: test concentration not given here. The note with it: S. cerevisiae BY4716 + rapamycin, higher = more signal, called active from +8 up or from −8 down.
Experiment [15] addresses Torsin-1A-interacting protein 2 (Homo sapiens) (UniProt Q8NFQ8). Nature of the experiment: small molecules binding lysate-expressed LULL1 – cell lysate, human LULL1 lysate, 635/667 nm fluorescence, primary screen (AID 1092).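 Further: probe is lysate of COS7 cells overexpressing human LULL1; score merges per-feature 667 nm fluorescence with signal-to-noise.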 As to conditions: small-molecule microarray, hLULL1 lysate binding, 635 nm fluorescence; higher = more signal.
The nature of experiment [16]: optical density change of DRC41 E. coli – strain DRC41, OD650, 24 h, E. coli filamentation project, primary screen (AID 1093).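 Further: MC1000 strain lacking acrAB efflux and sulA so SOS filamentation is blocked; test concentration not given here.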 The note with it: E. coli DRC41 growth, higher = more signal, called active from +8 up or from −8 down.
Experiment [17] can be described thus: probe aLefty2 binding to arrayed compounds – biochemical, biotinylated probe, 635/667 nm fluorescence, primary screen (AID 1094).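 Further: score merges spot fluorescence near 667 nm with spot signal-to-noise ratio.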 The note with it: small-molecule microarray, higher = more signal.
Experiment [18] concerns Noggin (protein binding on small-molecule microarray). The experiment in a line: small molecules binding Noggin protein – biochemical, 635/667 nm fluorescence, primary screen (AID 1095).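 Further: score merges 667 nm feature fluorescence with signal to noise over triplicate slides.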 As to conditions: 635 nm fluorescence, higher = more signal.
In experiment [19] the target is Neurogenic locus notch homolog protein 3 (Homo sapiens) (UniProt Q9UM47). Nature of the experiment: small molecules binding NOTCH3 protein – biochemical, 635/667 nm fluorescence, primary screen (AID 1096). The note with it: small-molecule microarray, 635 nm fluorescence, higher = more signal.
Sequence of Neurogenic locus notch homolog protein 3 (Homo sapiens) (Q9UM47 whole entry, looked up): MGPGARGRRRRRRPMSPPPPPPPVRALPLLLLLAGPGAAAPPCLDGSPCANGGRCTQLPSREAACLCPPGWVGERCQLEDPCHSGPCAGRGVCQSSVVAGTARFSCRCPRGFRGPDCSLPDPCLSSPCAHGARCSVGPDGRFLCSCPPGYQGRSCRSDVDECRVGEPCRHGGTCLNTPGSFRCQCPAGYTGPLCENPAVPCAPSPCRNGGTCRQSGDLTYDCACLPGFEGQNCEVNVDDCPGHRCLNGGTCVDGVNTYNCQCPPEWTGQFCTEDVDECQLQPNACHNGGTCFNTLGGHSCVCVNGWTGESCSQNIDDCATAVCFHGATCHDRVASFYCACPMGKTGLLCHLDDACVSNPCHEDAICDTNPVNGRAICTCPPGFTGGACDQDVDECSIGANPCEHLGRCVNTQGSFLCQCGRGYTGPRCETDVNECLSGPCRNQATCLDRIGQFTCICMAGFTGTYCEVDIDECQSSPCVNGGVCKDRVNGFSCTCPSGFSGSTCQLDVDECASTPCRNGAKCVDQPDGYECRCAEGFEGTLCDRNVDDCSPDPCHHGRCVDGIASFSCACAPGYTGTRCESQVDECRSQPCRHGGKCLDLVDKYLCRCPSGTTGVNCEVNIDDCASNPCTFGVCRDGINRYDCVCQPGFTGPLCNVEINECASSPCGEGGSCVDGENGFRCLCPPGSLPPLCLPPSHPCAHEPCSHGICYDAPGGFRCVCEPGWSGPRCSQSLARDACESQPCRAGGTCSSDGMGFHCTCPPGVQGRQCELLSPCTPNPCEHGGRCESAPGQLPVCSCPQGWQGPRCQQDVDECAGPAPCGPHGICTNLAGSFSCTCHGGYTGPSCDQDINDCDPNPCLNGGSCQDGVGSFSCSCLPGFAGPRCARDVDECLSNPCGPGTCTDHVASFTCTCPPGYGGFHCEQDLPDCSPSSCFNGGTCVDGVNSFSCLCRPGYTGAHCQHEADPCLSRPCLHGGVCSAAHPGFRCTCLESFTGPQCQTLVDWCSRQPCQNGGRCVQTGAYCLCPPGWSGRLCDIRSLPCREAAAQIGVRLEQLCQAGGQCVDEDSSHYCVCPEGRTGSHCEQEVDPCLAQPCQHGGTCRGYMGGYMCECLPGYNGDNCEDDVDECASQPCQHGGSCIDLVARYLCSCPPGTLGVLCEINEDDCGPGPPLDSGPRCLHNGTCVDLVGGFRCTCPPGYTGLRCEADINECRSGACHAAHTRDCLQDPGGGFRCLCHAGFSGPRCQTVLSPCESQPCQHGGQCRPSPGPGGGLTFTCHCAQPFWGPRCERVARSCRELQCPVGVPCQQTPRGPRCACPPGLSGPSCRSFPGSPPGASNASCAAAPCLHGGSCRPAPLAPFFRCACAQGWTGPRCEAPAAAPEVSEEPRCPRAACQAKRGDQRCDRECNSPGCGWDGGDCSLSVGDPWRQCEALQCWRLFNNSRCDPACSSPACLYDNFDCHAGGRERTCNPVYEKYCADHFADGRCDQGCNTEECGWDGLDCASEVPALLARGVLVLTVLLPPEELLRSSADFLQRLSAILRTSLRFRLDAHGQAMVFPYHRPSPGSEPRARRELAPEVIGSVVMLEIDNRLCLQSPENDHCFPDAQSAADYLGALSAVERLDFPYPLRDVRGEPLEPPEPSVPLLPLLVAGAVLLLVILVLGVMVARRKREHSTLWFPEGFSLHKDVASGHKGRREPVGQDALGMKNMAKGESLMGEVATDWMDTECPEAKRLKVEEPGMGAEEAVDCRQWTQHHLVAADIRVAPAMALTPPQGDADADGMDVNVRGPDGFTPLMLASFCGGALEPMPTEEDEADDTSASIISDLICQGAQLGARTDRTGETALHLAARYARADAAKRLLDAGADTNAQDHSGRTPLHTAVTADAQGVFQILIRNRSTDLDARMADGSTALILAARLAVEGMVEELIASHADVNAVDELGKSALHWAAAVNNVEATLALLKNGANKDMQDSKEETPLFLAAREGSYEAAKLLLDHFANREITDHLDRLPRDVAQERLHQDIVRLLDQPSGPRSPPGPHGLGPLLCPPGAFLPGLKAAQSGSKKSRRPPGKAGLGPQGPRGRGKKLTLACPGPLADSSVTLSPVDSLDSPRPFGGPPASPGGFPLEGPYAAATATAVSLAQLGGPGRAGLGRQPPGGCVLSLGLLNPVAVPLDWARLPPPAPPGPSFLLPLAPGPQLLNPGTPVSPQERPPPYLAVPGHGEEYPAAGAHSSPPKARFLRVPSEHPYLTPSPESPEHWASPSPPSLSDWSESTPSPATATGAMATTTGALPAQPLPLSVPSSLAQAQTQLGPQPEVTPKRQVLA
Experiment [20] is described as follows: probe aEGFR binding to arrayed compounds – biochemical, biotinylated probe, 635/667 nm fluorescence, primary screen (AID 1097).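 Further: probe is a biotinylated anti-EGFR antibody binding compounds printed on slides; score combines fluorescence near 667 nm and signal to noise of each spot.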 The note with it: small-molecule microarray, higher = more signal.

Sequence of Neurogenic locus notch homolog protein 2 (Homo sapiens) (Q04721 whole entry, looked up, canonical isoform): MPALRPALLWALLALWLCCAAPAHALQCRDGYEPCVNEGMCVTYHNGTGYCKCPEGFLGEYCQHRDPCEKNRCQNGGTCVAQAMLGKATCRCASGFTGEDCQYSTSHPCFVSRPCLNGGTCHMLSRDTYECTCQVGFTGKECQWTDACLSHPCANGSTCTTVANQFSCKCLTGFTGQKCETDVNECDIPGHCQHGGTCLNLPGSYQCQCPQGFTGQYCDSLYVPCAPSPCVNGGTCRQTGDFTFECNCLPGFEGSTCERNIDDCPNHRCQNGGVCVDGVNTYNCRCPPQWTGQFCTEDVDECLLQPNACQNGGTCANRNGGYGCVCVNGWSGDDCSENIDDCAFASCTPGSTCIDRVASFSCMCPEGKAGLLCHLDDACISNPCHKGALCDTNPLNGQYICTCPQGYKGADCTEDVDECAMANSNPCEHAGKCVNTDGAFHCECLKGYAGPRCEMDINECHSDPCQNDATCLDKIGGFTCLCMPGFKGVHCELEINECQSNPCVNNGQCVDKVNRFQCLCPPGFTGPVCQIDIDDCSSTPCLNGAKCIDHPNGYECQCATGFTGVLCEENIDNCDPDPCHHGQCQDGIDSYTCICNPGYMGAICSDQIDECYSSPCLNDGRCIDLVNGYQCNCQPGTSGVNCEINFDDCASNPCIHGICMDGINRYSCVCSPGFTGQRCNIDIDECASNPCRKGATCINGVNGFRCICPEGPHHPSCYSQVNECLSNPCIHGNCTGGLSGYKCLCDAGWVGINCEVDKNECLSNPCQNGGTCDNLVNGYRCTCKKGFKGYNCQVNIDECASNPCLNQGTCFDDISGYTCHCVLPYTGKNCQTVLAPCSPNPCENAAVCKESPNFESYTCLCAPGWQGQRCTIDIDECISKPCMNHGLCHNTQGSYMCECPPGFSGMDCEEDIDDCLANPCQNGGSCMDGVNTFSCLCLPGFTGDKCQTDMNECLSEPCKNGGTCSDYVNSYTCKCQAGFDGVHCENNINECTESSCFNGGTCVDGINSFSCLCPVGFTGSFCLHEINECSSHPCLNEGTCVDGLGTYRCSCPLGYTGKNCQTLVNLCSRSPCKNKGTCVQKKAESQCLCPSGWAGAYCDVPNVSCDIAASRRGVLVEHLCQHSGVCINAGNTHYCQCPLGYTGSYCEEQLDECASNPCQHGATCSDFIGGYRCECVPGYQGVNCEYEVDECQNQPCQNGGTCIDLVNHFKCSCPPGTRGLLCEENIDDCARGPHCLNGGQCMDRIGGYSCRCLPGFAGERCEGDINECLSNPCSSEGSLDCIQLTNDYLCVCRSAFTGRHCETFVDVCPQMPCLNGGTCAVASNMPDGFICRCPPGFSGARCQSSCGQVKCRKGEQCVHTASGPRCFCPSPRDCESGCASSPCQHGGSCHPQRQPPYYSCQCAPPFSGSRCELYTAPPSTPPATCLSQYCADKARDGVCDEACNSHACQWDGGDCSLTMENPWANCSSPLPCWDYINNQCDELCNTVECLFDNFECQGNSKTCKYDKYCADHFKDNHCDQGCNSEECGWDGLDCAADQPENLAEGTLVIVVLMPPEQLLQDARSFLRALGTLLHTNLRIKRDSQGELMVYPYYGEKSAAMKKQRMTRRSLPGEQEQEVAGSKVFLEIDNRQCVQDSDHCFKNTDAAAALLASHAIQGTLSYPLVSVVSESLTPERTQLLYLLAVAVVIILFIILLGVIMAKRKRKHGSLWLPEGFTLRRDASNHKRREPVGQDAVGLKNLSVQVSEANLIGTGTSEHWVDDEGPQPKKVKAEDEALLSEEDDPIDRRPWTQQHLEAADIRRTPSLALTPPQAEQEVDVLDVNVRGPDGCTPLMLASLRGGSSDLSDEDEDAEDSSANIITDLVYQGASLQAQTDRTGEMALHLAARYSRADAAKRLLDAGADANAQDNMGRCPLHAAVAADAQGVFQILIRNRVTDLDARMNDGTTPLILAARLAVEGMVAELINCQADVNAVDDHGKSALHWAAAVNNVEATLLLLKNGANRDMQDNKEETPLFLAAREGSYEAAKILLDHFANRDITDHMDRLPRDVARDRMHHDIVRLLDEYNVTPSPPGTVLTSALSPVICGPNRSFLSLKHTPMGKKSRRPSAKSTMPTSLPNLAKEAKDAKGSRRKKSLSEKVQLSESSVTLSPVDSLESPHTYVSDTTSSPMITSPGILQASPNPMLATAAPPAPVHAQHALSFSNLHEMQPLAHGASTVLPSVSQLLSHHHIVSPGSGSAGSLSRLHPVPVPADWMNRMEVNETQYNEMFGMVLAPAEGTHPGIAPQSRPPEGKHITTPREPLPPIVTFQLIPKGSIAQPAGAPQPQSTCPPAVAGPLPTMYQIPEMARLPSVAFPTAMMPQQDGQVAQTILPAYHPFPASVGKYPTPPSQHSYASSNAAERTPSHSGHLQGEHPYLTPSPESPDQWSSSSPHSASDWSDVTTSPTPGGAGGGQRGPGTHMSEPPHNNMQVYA

For the compound `CC(=O)NCCCC[C@@H]1NC(=O)[C@H]2C[C@@H](C(=O)NCCCCCC[N+](C)(C)C)[C@@H](c3ccc(O)cc3)N2C1=O`, the composite z-score in experiment [1] is -0.383; in experiment [2], 0.808; in [3] it was -0.144; in experiment [4] it was -0.351; in experiment [5] it was -0.181; in experiment [6], 1.35. Also, the composite z-score in [7] was 1.41; in experiment [9] it was -0.18; in experiment [10], -0.199; in experiment [11], 1.55; in experiment [15], 3.04; in experiment [17], -0.0206. Also, the composite z-score in experiment [18] is 1.46; in experiment [19], 0.702; in experiment [20], -0.125. In addition, the z-score was 5.36 (inactive) in experiment [8]; -0.509 (inactive) in experiment [12]; 0.555 (inactive) in experiment [13]; -0.489 (inactive) in experiment [14]; 0.478 (inactive) in experiment [16].

Take `C=CCC(OC(C)=O)[C@@H]1[C@@H](N(Cc2ccc(-c3cccc(C(F)(F)F)c3)o2)C(=O)Cc2ccc(F)cc2)c2cc(OCCCO)ccc2N1C(=O)c1ccc2ccccc2c1` (stereo not given in full): the composite z-score is 0.196 in [1]; 0.167 in [2]; -0.133 in experiment [3]; -0.428 in [4]; -0.58 in experiment [5]; -0.28 in [6]. Also, the composite z-score was -0.0656 in experiment [7]; 0.487 in experiment [9]; -0.0994 in experiment [10]; -1.22 in experiment [11]; -0.305 in experiment [15]; -0.0485 in [17]. For the same compound, the composite z-score in [18] is 0.0055; in experiment [19] it was -0.35; in experiment [20], 0.0804. Further, the z-score in experiment [8] was 0.512 (inactive); in [12], -0.428 (inactive); in experiment [13] it was 0.498 (inactive); in experiment [14], -1.2 (inactive); in experiment [16] it was -0.381 (inactive).

As to `COCCCNC(=O)[C@@H]1c2ccccc2C(=O)N(C2CCCCC2)[C@H]1c1ccc(CO)cc1`, the composite z-score in experiment [1] was 0.503; in experiment [2], -0.763; in experiment [3] it was -0.105; in experiment [4], -0.564; in experiment [5] it was -1.03; in experiment [6], 1.2. Also, the composite z-score in experiment [7] is 1.45; in experiment [9], -0.341; in experiment [10], -0.236; in experiment [11], -0.158; in [15], 2.86; in experiment [17], -0.018. Also, the composite z-score in experiment [18] is -0.597; in [19] it was -0.47; in [20], -0.257. For the same compound, the z-score was -0.108 (inactive) in experiment [8]; -0.0916 (inactive) in [12]; -0.769 (inactive) in experiment [13]; -0.285 (inactive) in experiment [14]; 0.216 (inactive) in experiment [16].

For `COC(=O)[C@@]1(Cc2ccc(OC)cc2)[C@H]2c3cc(C(=O)N(C)C)n(Cc4ccsc4Br)c3C[C@H]2CN1C(=O)c1ccccc1`, the composite z-score is 0.254 in experiment [1]; -0.162 in experiment [2]; 0.336 in [3]; 0.752 in [4]; 1.64 in [5]; 1.89 in experiment [6]. Besides, the composite z-score in experiment [7] is 0.856; in experiment [9], 0.45; in experiment [10], 0.239; in experiment [11] it was -0.323; in [15] it was 3.41; in experiment [17], 0.599. In addition, the composite z-score in [18] is -0.56; in experiment [19], 0.251; in experiment [20] it was 0.301. The z-score is -0.778 (inactive) in [8]; 1.36 (inactive) in experiment [12]; 1.51 (inactive) in experiment [13]; 1.53 (inactive) in experiment [14]; 0.126 (inactive) in experiment [16].

With `COCCOC(=O)N1C(=O)[C@@]2(c3cc(C#CCC(C(=O)OC)C(=O)OC)ccc31)[C@H](C(=O)N1CCCCCCC1)[C@H]1C(=O)O[C@H](c3ccccc3)[C@H](c3ccccc3)N1[C@@H]2c1ccccc1OCCO`, the composite z-score in [1] turned out to be 3.92; in experiment [2] it was 1.8; in [3], 0.825; in [4], 0.481; in [5], 1.39; in experiment [6] it was 0.811. For the same compound, the composite z-score is 1.12 in [7]; 3.34 in experiment [9]; 2.72 in experiment [10]; 1.56 in experiment [11]; 2.88 in experiment [15]; 1.82 in experiment [17]. Further, the composite z-score is 1.82 in experiment [18], 1.14 in experiment [19] and 1.06 in [20]. The z-score in experiment [8] is 0.158 (inactive); in experiment [12] it was 0.917 (inactive); in experiment [13], -1.08 (inactive); in [14], 3.51 (inactive); in experiment [16] it was 0.858 (inactive).
